Screening data: PubChem, several laboratories
PrPC surface inh = cell surface PrPC inhibition, primary TR-FRET screen. P04156. TR-FRET read-out. inhibition, % at 13.8 µM. hit rate 0.43% among 370,000; in the data active = inhibition above about 24%; note: 0% = median of the test wells and 100% = reference compound wells
Sa RN4220 lethal = kills Staphylococcus aureus RN4220; S. aureus RN4220 growth, OD600, 16 h; inhibition, % (concentration not given with the values); hit rate 0.33% among 330,000; AID 1259311; in the data active = inhibition above about 85%;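 note: plate controls were untreated cells for no effect and reference antibiotic for full effect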
BJeLR lethal = kills HRASV12-expressing BJeLR cells. AID 1554. BJeLR (HRASV12) viability, CellTiter-Glo ATP luminescence, 48 h. hit rate 0.17% among 300,000. inhibition, % (concentration not given with the values); in the data active = inhibition above about 50%
Sa ugtP lethal = growth inhibition of S. aureus ugtP deletion strain; S. aureus RN4220 ugtP deletion, OD600 growth, 16 h; growth inhibition, % (concentration not given with the values); hit rate 0.54% among 330,000; AID 1259309; in the data active = growth inhibition above about 68%;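 note: plate controls were untreated wells for no effect and antibiotic for full effect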
* marks the source's active call; other numbers are inactive results; · = no result given. Compounds with a hit are over-represented: about 0.95% of the library has one in this group of screens.

SMILES	PrPC surface inh	Sa RN4220 lethal	BJeLR lethal	Sa ugtP lethal
CC(=NNC(=O)c1ccc2nc[nH]c2c1)c1cccs1	·	0	·	1
FC(F)(F)c1nc(SCc2ccc(Cl)cc2Cl)n[nH]1	8	81	-3	83*
O=C1OCCN1N=Cc1ccc([N+](=O)[O-])o1	·	100*	·	100*
Cc1occc1C(=O)N/N=C/c1ccc(-c2ccccc2)cc1	13	·	62*	·
COc1ccc(C2C(C#N)=C(N)SC(N)=C2C#N)cc1OC	59*	9	8	3
CN1CCN(c2ncnc3c2[nH]c2ccc(F)cc23)CC1	5	-11	-9	0
N#CC1=C(N)SC(N)=C(C#N)C1c1cccc(O)c1	27*	2	7	-3
Cc1ccc(S(=O)(=O)N2CCN(c3ncnc4scc(-c5ccc(F)cc5)c34)CC2)cc1	5	98*	-4	99*
Cc1nn(-c2nc3ccccc3[nH]2)c(=O)c2ccccc12	2	5	90*	-3
COc1ccc(NC(=O)CN(C)S(=O)(=O)c2ccc3[nH]c(=O)oc3c2)cc1	1	3	56*	4
CCCC1OC(c2cc3c(cc2Cl)OCO3)OCC1CC (configuration not stated)	-4	-1	·	85*
Cc1cccc(Cc2cnc(N3C(=N)SC(c4ccccc4)C3=O)s2)c1 (configuration not stated)	-3	32	-14	-8
FC(F)(F)c1cccc(NC(=S)Nc2ccc(Cl)c(Cl)c2)c1	9	101*	18	101*
CCCCC(=O)NC(c1cccc([N+](=O)[O-])c1)c1ccc2cccnc2c1O (configuration not stated)	9	16	·	1
c1ccc(SCc2cn(CC3CCC(C4CCC(Cn5cc(CSc6ccccc6)nn5)O4)O3)nn2)cc1 (configuration not stated)	·	6	·	-1
COc1ccc(-c2cc(C(F)(F)F)nc(N3CCCCCC3)n2)cc1	1	-4	2	95*
CN(C)C(=O)C[n+]1ccc(/C=N/O)cc1	-13	·	-5	·
Cn1c(=O)c(C(=O)NNC(=O)c2ccccc2F)c(O)c2ccccc21	6	15	-12	-9
C=CCN1C(=O)/C(=C/c2ccc(OC(C)=O)c(OCC)c2[N+](=O)[O-])SC1=S	-8	99*	26	100*
CCCN(CCC)S(=O)(=O)c1ccc(C(=O)Nc2nnc(-c3cccc(OC)c3)o2)cc1	-3	99*	21	100*
CCCCOc1ccc(C(=O)OC2CC(C)N(C)CC2C)cc1 (configuration not stated)	-3	5	7	98*
CC1OC(OC2C(O)CC(OC3C(O)CC(OC4CC[C@@]5(C)C(CCC6C5CC(O)[C@]5(C)C(C7=CC(=O)OC7)CC[C@]65O)C4)OC3C)OC2C)CC(O)C1O (some centres not stated)	·	9	·	1
C[C@@]12CCC=CC1C(c1ccoc1)N(Cc1ccccc1)C2=O (some centres not stated)	·	8	·	5
CON/C=C(\C=Nc1ccc(Cl)cc1Cl)c1ncc(C(F)(F)F)cc1Cl	6	6	-1	18
COc1ccc(C=NNC(=O)COc2cc(C)cc(C)c2)cc1COC(C)=O	·	0	·	93*
SMILES	PrPC surface inh	Sa RN4220 lethal	BJeLR lethal	Sa ugtP lethal
O=c1c2ccccc2oc2ccc(-c3ccc4[nH]ccc4c3)cc12	14	13	-2	92*
Cc1nnc(SCC2=C(C(=O)O)N3C(=O)C(NC(=O)COc4ccc(F)cc4)C3SC2)s1 (configuration not stated)	-5	100*	·	97*
O=C1NC(=S)NC1=Cc1ccc(Cl)cc1Cl	-7	9	·	12
COc1ccccc1/C=C1\SC(=S)N(NS(=O)(=O)c2ccc(C)cc2)C1=O	-3	96*	-9	81
O=C(Oc1cccc2cccnc12)c1ccc(Br)o1	-5	-1	0	-3
Cc1ccc(C)c(NS(=O)(=O)c2cc(C(=O)NCc3ccccn3)ccc2Cl)c1	3	7	-7	12
Cc1ccc([C@@H]2CC=C(C(=O)O)[C@H](c3ccc(C(C)(C)C)cc3)N2S(=O)(=O)c2ccc(C)cc2)cc1	2	45	·	-1
COc1cc(OC)c(N(C)S(=O)(=O)c2cccc(C(=O)Nc3nccs3)c2)cc1Cl	-3	11	·	-7
O=C(O)CCc1ccc(-c2ccccc2)n1-c1cccc(C(=O)O)c1	0	2	5	1
O=C(C(=O)c1cc(Br)ccc1O)c1cc(Br)ccc1O	6	100*	·	100*
Cc1ccc(C)c(N2CCN(C(=O)c3ccc(CS(=O)Cc4cccc(Cl)c4)o3)CC2)c1 (configuration not stated)	2	1	18	98*
Cc1ccc(O)c(-c2cc(-c3cccc(Br)c3)n[nH]2)c1	-1	87*	-8	85
O=c1oc2cc(Cl)ccc2n1CSc1nc2ccccc2s1	-2	85*	1	86
Cc1ccc(S(=O)(=O)Nc2ccccc2C(=O)Nc2nc(-c3ccc(F)cc3)cs2)cc1	24	89*	28	89*
CCc1ccc(C(c2ccc(CC)cc2)C(Cl)Cl)cc1	6	·	·	·
CC1CCCCN1S(=O)(=O)c1ccc(C(=O)Nc2nnc(-c3ccccc3Cl)o2)cc1 (configuration not stated)	1	98*	-5	98*
CC(=NNc1ccccc1[N+](=O)[O-])c1ccc(C)c([N+](=O)[O-])c1	·	6	·	1
COC(=O)C(Cc1ccccc1)NC(=O)OC1C(=O)c2cc(Br)ccc2OC1c1cccc(OC)c1 (configuration not stated)	·	2	·	-3
CCCCCCCCCNC(=O)C(NC(=O)COc1ccccc1)C1NC(C(=O)OC)C(C)(C)S1 (configuration not stated)	·	2	·	-31
CC(C)Oc1cc(-n2c(=S)[nH]c3ccccc3c2=O)c(Cl)cc1Cl	-5	100*	11	101*
O=C(c1ccc(CS(=O)Cc2ccc(Cl)cc2)o1)N1CCN(c2ccc(F)cc2)CC1 (configuration not stated)	6	-4	-8	90*
Cc1cccc(C)c1OC1(c2ccccc2)OC(=O)c2ccccc21 (configuration not stated)	0	-3	-10	59
Cc1c(Cc2c(Cl)cccc2Cl)c(=O)ccn1C(C)c1ccccc1 (configuration not stated)	4	98*	·	99*
CC(=O)OCC1=C(C(=O)O)N2C(=O)[C@@H](NC(=O)Cc3cccs3)[C@H]2SC1	8	99*	3	99*
